HP1b chromo inh = HTS for Inhibitors of HP1-beta Chromodomain Interactions with Methylated Histone Tails; Chromobox protein homolog 1 (Homo sapiens), P83916; AlphaScreen HP1-beta / biotin-H3K9me3 peptide binding; Potency, µM (series often up to 114 µM), for the others: top-dose activity change, negative = inhibition, most hits filed as inhibitors; actives 0.56% (n = 390,000); AID 540317, 2011; also: nearly all actives have a fitted effect of over 70% in size
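HP1-beta protein (50 nM final) preincubated 30 min at room temperature with biotinylated H3(1-18)K9me3 peptide (50 nM) in PBS pH 7.4, 0.01% Tween-20, then compound added for 30 min. AlphaScreen streptavidin donor/nickel chelate acceptor beads (10 ug/mL final), 30 min dark, luminescence read.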
JMJD2A Tudor = qHTS Assay for Inhibitors of JMJD2A-Tudor Domain. AlphaScreen JMJD2A-Tudor / H3K4me3 peptide binding. Lysine-specific demethylase 4A (Homo sapiens), O75164. actives 4.4% (n = 390,000). AID 504339, 2011. Potency, µM (series often up to 114 µM), for the others: top-dose activity change, negative = inhibition, most hits filed as inhibitors; also: % is scaled to controls: 0 for no effect and ±100 for the full control effect; nearly all actives have a fitted effect of over 50% in size
BAZ2B block = qHTS Assay for Inhibitors of BAZ2B; Potency, µM (top dose mostly 114 µM), inactives show at the top dose activity change, negative = inhibition, hits mostly inhibitors; actives 4.4% (n = 360,000); AlphaScreen BAZ2B-H3K14Ac peptide displacement; also: % is scaled to controls: 0 for no effect and ±100 for the full control effect; nearly all actives have a fitted effect of over 60% in size
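BAZ2B 50 nM plus b-H3(5-23)K14Ac 50 nM, PBS pH 7.4/0.01% Tween-20, 30 min RT; compound added (max 110 uM), 30 min RT; streptavidin donor/Ni-chelate acceptor beads 10 ug/mL final, 20 min dark; AlphaScreen read.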
ALOX12 inh = Primary qHTS assay for inhibitors of human arachidonate 12S-lipoxygenase (ALOX12): Round 2. purified 12hLO, xylenol orange hydroperoxide absorbance. actives 1.1% (n = 580,000). Potency, µM (highest dose often 108 µM), for the others: top-dose activity change, negative = inhibition, usual class: inhibitors. Polyunsaturated fatty acid lipoxygenase ALOX12 (Homo sapiens), P18054; also: % is scaled to controls: 0 for no effect and ±100 for the full control effect
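Purified human 12hLO at 150 nM in 25 mM Hepes, 0.01% Triton X-100, pH 7.0, preincubated 15 min at room temperature with compound. Reaction started with 40 uM arachidonic acid, 30 min at room temperature. Hydroperoxide measured by Fe-xylenol orange, 573/405 nm absorbance ratio.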
G9a block = qHTS Assay for Inhibitors of Histone Lysine Methyltransferase G9a. Histone-lysine N-methyltransferase EHMT2 (Homo sapiens), Q96KQ7. G9a H3K9 monomethylation, AlphaScreen, 2 h. Potency, µM (top dose mostly 102 µM), for inactives: at the top dose activity, negative = inhibition, hits mostly inhibitors. actives 8.8% (n = 350,000). AID 504332, 2011; also: % is scaled to controls: 0 for no effect and ±100 for the full control effect; nearly all actives have a fitted effect of over 75% in size
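Quantitative HTS format: methyltransferase activity on a biotin-tagged H3K9 peptide is measured by AlphaScreen, using a rabbit anti-monomethyl-H3K9 antibody with streptavidin donor and anti-IgG acceptor beads. Final levels are 20 nM enzyme, 500 nM peptide, 20 uM SAM; 2 h RT.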
PLK1 PBD block = qHTS for Inhibitors of PLK1-PDB (polo-like kinase 1 - polo-box domain): Primary Screen. Serine/threonine-protein kinase PLK1 (Homo sapiens), P53350. Plk1 PBD binding of FITC phosphopeptide, fluorescence polarization. Potency, µM, for inactives: max response, negative = inhibition, actives largely listed as inhibitors. actives 2.8% (n = 360,000). AID 720504, 2013; also: series mostly up to about 57 µM; % is scaled to controls: 0 for no effect and ±100 for the full control effect; nearly all actives have a fitted effect of over 65% in size
Numbers without * were called inactive; ? = inconclusive; . = no result shown; ! = not active in a repeat; [ ] = remark or other dose. Most compounds without a hit are left out; they make up all but 9% or so of the library. Calls follow the shape of the dose curve; as a rule, active = well fitted curve in the direction sought with a large enough effect; inconclusive = small, poorly fitted or top-dose-only effect, or another doubt; inactive = no such curve, though single readings can be large; an effect the other way counts as inactive or inconclusive. Potency is read from the fitted curve at half-maximal effect.

SMILES | HP1b chromo inh | JMJD2A Tudor | BAZ2B block | ALOX12 inh | G9a block | PLK1 PBD block
CCN1C(=NCCN2CCOCC2)N[C@@H](c2ccccc2)C(C(=O)OC)=C1C | -17% | ? | ? | -26% | 50µM*! | -15%
O=C(NC1=NCCS1)c1ccc(OCC2CCCO2)cc1 (stereo not drawn) | 5% | -12% | 0% | 16%[57.4 µM] | -28%[59 µM] | -3%
O=C(CC1CCOCC1)N1CCN(C(=O)c2ccco2)CC1 | . | . | . | 45% | . | .
Cc1ccc(NC(=O)c2cccc(N3C(=O)C4C5C=CC(C5)C4C3=O)c2)cc1C (stereo not drawn) | 33% | 10% | -26% | 1% | -11%[0.501 µM] | 0%
O=C(NC(=S)Nc1cccc(CO)c1)c1ccc(-c2ccccc2)cc1 | -3% | -16% | ? | ? | 9%[59 µM] | -2%
CC12CCC(C(=O)NCCCn3ccnc3)(OC1=O)C2(C)C (stereo not drawn) | -4% | -26%[11.4 µM] | -2% | -8% | 16µM* | ?
COc1cccc(C(O)c2ncc(-c3ccccc3Cl)[nH]2)c1 (stereo not drawn) | . | . | . | -49% | . | 2%
COc1ccccc1-n1cnnc1SCC(=O)Nc1cc(C(C)(C)C)nn1-c1ccccc1 | -8% | -28%[11.4 µM] | -1% | -17% | -19%[59 µM] | 3.4µM*
COCCOCc1nc(C2CCCCN2C(=O)NC(C)C)no1 (stereo not drawn) | . | . | . | 26% | . | .
O=C1N(c2ccccc2)c2ccccc2C1(Cc1ccncc1)Cc1ccncc1 | 32% | -13% | ? | 24µM*! | 13µM*! | -6%
COc1cc(CN2CCC(C)CC2)ccc1OCc1ccccc1 | ? | 25µM* | ? | ? | ? | -11%
O=C(COC(=O)C1COc2ccccc2O1)c1ccc(F)cc1 (stereo not drawn) | . | . | . | 0% | . | 4%
O=S(=O)(NN1CCOCC1)c1cc(Cl)cc(Cl)c1O | 15% | -19% | 4% | -14% | 30% | 15µM*
CC1CCN(C(=O)c2ccc(CSc3nc4ccncc4n3Cc3ccc(F)cc3)cc2)CC1 | 19% | -20% | -8% | 22% | 79µM* | -10%
CCOc1cc2c(cc1O)CCC1C2CCC2(C)C(O)CCC12 (stereo not drawn) | 8% | -22% | . | -22% | . | -3%
COC(=O)c1ccc(Cn2nnc3c(=O)[nH]c(C4CCN(S(=O)(=O)c5cc(C)ccc5C)CC4)nc32)cc1 | 23% | -17% | -28% | -10% | 11% | 0%
O=C(NCCO)C(=O)Nc1cc2c3c(c1)CC(=O)N3CCC2 | 13% | -9% | -19% | 2% | -4%[59 µM] | -17%
O=c1[nH]cc(N2CCCCCC2)c(=O)[nH]1 | 50% | -1% | 1% | -3% | 50µM* | -11%
Cc1c2cccn2cc[n+]1C | 4% | 45µM* | -2% | 32%[57.4 µM] | 14µM* | -9%
COc1ccc(Nc2nc(-c3ccccc3F)no2)cc1OC | . | . | . | -12% | . | .
Cc1ccc(-c2cc(C(=O)Nc3ccc(S(=O)(=O)Nc4onc(C)c4C)cc3)c3ccccc3n2)cc1 | ? | ? | 50µM* | 35µM* | 45µM* | 34µM*
CCc1cc2ccc(C)cc2nc1SCC(=O)N1CCN(C(=O)c2ccco2)CC1 | ? | 89µM* | ? | 0% | ? | 24µM*
CCN(CC)c1ccc(-n2c(C)cc(C=O)c2C)cc1 | ? | -7%[11.4 µM] | ? | ? | 45µM* | -18%
CCOC(=O)/C=C/c1ccccc1 | . | . | . | -3%[176 µM] | . | .
O=C(NNC(=O)c1cc(O)c(O)c(O)c1)NC1CCCCC1 | -30% | 10µM* | 56µM* | ? | 1.6µM* | ?
SMILES | HP1b chromo inh | JMJD2A Tudor | BAZ2B block | ALOX12 inh | G9a block | PLK1 PBD block
COc1ccc(/C=C2/C(=O)ON=C2c2ccccc2)cc1OC | 4% | 79µM* | ? | ? | 7%[0.501 µM] | 1.9µM*
S=C(Nc1ccccn1)NC1CCCCC1 | 17% | -14% | ? | 22µM* | -125%[12.7 µM] | -8%
COc1cc(/C=C2\C(=N)N3N=C(S(C)(=O)=O)SC3=NC2=O)ccc1OS(=O)(=O)c1ccc(C)cc1 | -5% | 56µM* | 50µM* | 45µM* | 10%[59 µM] | 24µM*
CSc1nnc(Cn2c(=O)sc3ccccc32)n1C | 42% | -10% | -2% | 273% | -8%[59 µM] | -8%
CCOC(=O)c1cnc2c(C)cc(C)cc2c1Nc1ccc(OCc2ccccc2)cc1 | 35% | -10% | -15% | ? | 1%[59 µM] | .
CCOc1ccc(-c2cc3ccccc3[nH]2)cc1 | . | . | . | 13µM* | . | .
CC(C)(C)NC(=O)NC(=O)COc1ccc(Br)cc1Br | 68% | 12% | 7% | -15% | 1%[59 µM] | 0%
CN(C)C1NC(=O)c2cc(-c3ccccc3)sc2N1 (stereo not drawn) | -14% | ? | 50µM* | 11% | ? | -4%
COc1ccc(CN2CCCC(C(=O)N3CCc4ccccc4C3)C2)cc1OC (stereo not drawn) | -7% | 22µM* | 89µM* | 0.71µM*! | ? | ?
Cc1cc(N2CCN(Cc3nnc(C4CC(N)C4)n3C)CC2)cc(C)n1 (stereo not drawn) | . | . | . | 90% | . | .
O=CN(Cc1ccccc1)c1cc([N+](=O)[O-])ccc1OCc1ccccc1 | 2% | -30% | . | 4% | . | -1%
COc1ccc2nc(C)cc(N/N=C/c3ccccc3)c2c1 | -2% | ? | -2% | . | -11%[12.7 µM] | -5%
C=CC(=O)N1C/C(=C/c2ccc(F)cc2)C(=O)/C(=C\c2ccc(F)cc2)C1 | ? | 18µM* | . | 7.9µM* | . | ?
COc1ccc(C(=O)CSc2nnc(-c3ccco3)n2CC2CCCO2)cc1 (stereo not drawn) | 61% | -8% | 5% | ? | -13%[59 µM] | -14%
NC(=S)N/N=C/c1cccc(Cl)c1 | . | . | . | -64% | . | .
CC(C)c1ccccc1NC(=O)CNCCc1ccc(C(F)(F)F)cc1 | ? | 14µM* | 45µM* | -25% | -9%[12.7 µM] | -14%
Cc1cc[n+](Cc2ccc([N+](=O)[O-])cc2)cc1 | 11% | -12% | -9% | 1% | 45µM* | -4%
CN1CC(=O)N(c2ccccc2)Cc2c1ncnc2N1CCC(O)CC1 | . | . | . | 42% | . | .

High-throughput results (PubChem BioAssay)
